Data as given in PubChem BioAssay (NCATS).
Where “and” joins values, the source holds several entries; their conditions need not be identical. Equal entries are not always repeated. Inconclusive results are not listed. Calls of active or inactive are those of the source. Unless noted, calls come from the whole dose curve; as a rule, active = well fitted curve in the direction sought with a large enough effect; inconclusive = small, poorly fitted or top-dose-only effect, or another doubt; inactive = no such curve, though single readings can be large; an effect the other way counts as inactive or inconclusive.

How the values were obtained:
[1] = Primary qHTS for small molecule stabilizers of the endoplasmic reticulum resident proteome: Secreted ER Calcium Modulated Protein (SERCaMP) assay (AID 1508630); note: % is set by controls: 0 for no effect and ±100 for the full control effect
Summary of the method: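 GLuc-SERCaMP-expressing SH-SY5Y cells, pretreated 16 h with compound, are challenged with thapsigargin to empty ER calcium stores; after 4 h, coelenterazine is added directly to the medium and luminescence is imaged.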

[2] = A High-Content qHTS Against Drug Library for the Identification of Small Molecules that Inhibit DYT1 Early Onset Primary Dystonia-Associated Cell Pathology (AID 1645839; calls by dose curve)
Summary of the method: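 In this high-content image screen, delE TorsinA mislocalization in inducible Flp-In 293 cells is scored as %pathology, with cell count serving as the counterscreen. Compound exposure lasts 48 h under tetracycline induction in reduced-serum medium.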

[3] = target: Cytochrome P450 2D6 (Homo sapiens) (UniProt P10635); assay: Cytochrome P450 family 2 subfamily D member 6 (CYP2D6) small molecule antagonists: luciferase biochemical (cell-free) qHTS assay (AID 1645840; active = well fitted curve in the direction sought with a large enough effect in the repeat runs; an effect the other way counts as inactive or inconclusive; note: nearly all actives have a fitted effect of over 55% in size; note: potency is the fitted concentration of half-maximal effect; for activity change, negative = inhibition: % is set by controls: 0 for no effect and ±100 for the full control effect)
Chain of Cytochrome P450 2D6 (Homo sapiens) (P10635 whole entry, looked up): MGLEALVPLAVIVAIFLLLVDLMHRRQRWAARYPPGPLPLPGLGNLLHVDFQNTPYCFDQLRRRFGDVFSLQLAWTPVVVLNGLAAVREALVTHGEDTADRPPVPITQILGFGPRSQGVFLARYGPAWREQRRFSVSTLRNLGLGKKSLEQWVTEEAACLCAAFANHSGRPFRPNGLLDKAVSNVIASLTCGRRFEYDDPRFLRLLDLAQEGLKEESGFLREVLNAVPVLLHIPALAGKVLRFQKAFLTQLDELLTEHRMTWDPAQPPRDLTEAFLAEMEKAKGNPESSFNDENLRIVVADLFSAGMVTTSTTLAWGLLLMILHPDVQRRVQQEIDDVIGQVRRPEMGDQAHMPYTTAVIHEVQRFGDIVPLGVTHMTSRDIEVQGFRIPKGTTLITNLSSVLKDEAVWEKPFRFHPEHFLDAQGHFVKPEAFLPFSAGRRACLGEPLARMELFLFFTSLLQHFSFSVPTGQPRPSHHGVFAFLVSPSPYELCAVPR
Summary of the method: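 P450-Glo luminescent screen: recombinant CYP2D6 enzyme–proluciferin substrate mix preincubated with compound 10 min at room temperature, then NADPH regeneration added for 1 h at room temperature. Detection reagent added for 20 min; luciferin light read as relative luminescence units.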

[4] = target: Cytochrome P450 2C9 (Homo sapiens) (UniProt P11712); assay: Cytochrome P450 family 2 subfamily C member 9 (CYP2C9) small molecule antagonists: luciferase biochemical (cell-free) qHTS assay (AID 1645842; active = well fitted curve in the direction sought with a large enough effect in the repeat runs; an effect the other way counts as inactive or inconclusive; note: nearly all actives have a fitted effect of over 55% in size; note: potency is the fitted concentration of half-maximal effect)
Chain of Cytochrome P450 2C9 (Homo sapiens) (P11712 whole entry, looked up): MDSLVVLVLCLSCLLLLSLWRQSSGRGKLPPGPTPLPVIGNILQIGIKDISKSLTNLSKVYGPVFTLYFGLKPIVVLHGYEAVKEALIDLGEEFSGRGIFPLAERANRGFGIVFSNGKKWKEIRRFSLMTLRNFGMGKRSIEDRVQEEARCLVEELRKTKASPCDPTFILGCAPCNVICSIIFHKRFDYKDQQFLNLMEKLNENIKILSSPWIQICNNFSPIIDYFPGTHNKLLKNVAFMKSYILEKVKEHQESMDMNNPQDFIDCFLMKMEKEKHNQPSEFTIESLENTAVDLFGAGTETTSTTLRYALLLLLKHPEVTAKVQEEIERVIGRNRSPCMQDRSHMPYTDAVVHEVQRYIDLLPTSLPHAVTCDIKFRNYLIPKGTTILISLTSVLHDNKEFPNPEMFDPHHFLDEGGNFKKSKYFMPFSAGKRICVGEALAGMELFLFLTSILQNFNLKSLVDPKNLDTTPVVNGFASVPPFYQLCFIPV
Summary of the method: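 Luminescence, after 20 min with luciferin detection reagent, reflected CYP2C9 turnover during a 1 h NADPH-driven reaction at 37C. Enzyme-substrate mix contained 0.4% bovine serum albumin and was preincubated with compound 10 min at room temperature.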

[5] = Cytotoxicity counterscreen for inhibitors of SARS-CoV-2 cell entry (AID 1645845; calls by dose curve; note: nearly all actives have a fitted effect of over 50% in size)
Summary of the method: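 48 h compound treatment (after 1 h preincubation), HEK293-ACE2 cells, 37 C/5% CO2; ATP luminescence endpoint; normalized to cell wells and media blanks.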

[6] = Primary qHTS to identify inhibitors of SARS-CoV-2 cell entry (AID 1645846; calls by dose curve; note: nearly all actives have a fitted effect of over 45% in size); conditions: activity change, negative = inhibition: at 57.1 µM (top of the series) unless noted
Summary of the method: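 Inhibition of spike-mediated entry was scored in human ACE2-transfected Expi293F cells. Particles were MLV-pseudotyped with Wuhan-Hu-1 S carrying a 19-aa C-terminal deletion; signal was luciferase after two days, scaled between spike PP and fusion-protein-free PP.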

[7] = target: Papain (Carica papaya) (UniProt P00784); assay: Primary qHTS assay for inhibitors of the protease papain (AID 1645873);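 note: papain turnover of Z-FR-AMC read as the AMC fluorescence gain over 10 min; % is set by controls: 0 for no effect and ±100 for the full control effect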
Chain of Papain (Carica papaya) (P00784 whole entry, looked up, the tested form may be a part): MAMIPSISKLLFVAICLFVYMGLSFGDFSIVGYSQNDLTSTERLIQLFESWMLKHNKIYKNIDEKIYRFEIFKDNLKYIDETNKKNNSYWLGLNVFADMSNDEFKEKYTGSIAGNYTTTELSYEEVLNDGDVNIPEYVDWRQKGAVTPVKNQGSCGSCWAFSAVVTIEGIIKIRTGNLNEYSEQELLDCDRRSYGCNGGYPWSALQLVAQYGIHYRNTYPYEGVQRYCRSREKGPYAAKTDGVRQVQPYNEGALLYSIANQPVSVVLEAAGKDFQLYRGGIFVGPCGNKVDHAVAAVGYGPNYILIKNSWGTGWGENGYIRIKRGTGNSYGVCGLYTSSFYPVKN

[8] = Primary qHTS for inhibitors of nuclear receptor binding SET domain protein 2 (NSD2) in an isogenic RCH-ACV NSD2 p.E1099K mutant (9B) (AID 1645876); note: nearly all actives have a fitted effect of over 70% in size; note: potency is the fitted concentration of half-maximal effect
[9] = Primary qHTS for inhibitors of nuclear receptor binding SET domain protein 2 (NSD2) in an RCH-ACV wild type WT cells (2C) (AID 1645877); note: nearly all actives have a fitted effect of over 70% in size; note: potency is the fitted concentration of half-maximal effect
[10] = VSVG counterscreen qHTS to identify inhibitors of SARS-CoV-2 cell entry (AID 1645847; calls by dose curve; note: potency is the fitted concentration of half-maximal effect; nearly all actives have a fitted effect of over 65% in size)
Summary of the method: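 Luminescence from a luciferase reporter, normalised to bald particle and VSV-G pseudotyped particle wells, is the read-out. Cells are HEK293 expressing human ACE2, exposed to compound 1 h before a 48 h particle infection at 37 °C.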

[11] = Counterscreen qHTS for small molecule stabilizers of the endoplasmic reticulum resident proteome: GLuc-NoTag assay (AID 1508627);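 note: SH-SY5Y cells given compound then 100 nM thapsigargin to empty ER calcium; 0% = thapsigargin alone and -100% = DMSO vehicle control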
Summary of the method: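 Luminescence of Gaussia luciferase secreted into the medium (coelenterazine, 0.07x final, unlysed cells) was the read-out. Human SH-SY5Y neuroblastoma cells constitutively secreting untagged GLuc received compound for 19 h, then 100 nM thapsigargin for 4 h.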

[12] = Confirmatory qHTS for small molecule stabilizers of the endoplasmic reticulum resident proteome: Secreted ER Calcium Modulated Protein (SERCaMP) assay (AID 1508628);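 note: SH-SY5Y cells given compound 16 h then thapsigargin 100 nM for 4 h; % is set by controls: 0 for no effect and ±100 for the full control effect; nearly all actives have a fitted effect of over 40% in size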
Summary of the method: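 We seeded SH-SY5Y-GLuc-SERCaMP cells, added compounds (three concentrations in the primary run, eleven up to 76.6 uM in confirmation), incubated 16 h, depleted ER calcium with thapsigargin, and read luciferase 4 h later.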

[13] = Cell Viability qHTS for small molecule stabilizers of the endoplasmic reticulum resident proteome (AID 1508629); conditions: cell viability counter-screen, 100 nM thapsigargin for final 4 h;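 note: human SH-SY5Y neuroblastoma cells carrying the GLuc-SERCaMP reporter; compound exposure about 46 h in total before the viability read; % is set by controls: 0 for no effect and ±100 for the full control effect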
[14] = target: Rap guanine nucleotide exchange factor 3 (Homo sapiens) (UniProt O95398); assay: Confirmatory qHTS for agonist of cAMP-regulated guanine nucleotide exchange factor 3 (EPAC1) (AID 1645881);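 note: EPAC1 catalysed release of BODIPY-GDP from Rap1B seen as fluorescence loss; 100% = effect of cAMP agonist control; nearly all actives have a fitted effect of over 75% in size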
Chain of Rap guanine nucleotide exchange factor 3 (Homo sapiens) (O95398 whole entry, looked up): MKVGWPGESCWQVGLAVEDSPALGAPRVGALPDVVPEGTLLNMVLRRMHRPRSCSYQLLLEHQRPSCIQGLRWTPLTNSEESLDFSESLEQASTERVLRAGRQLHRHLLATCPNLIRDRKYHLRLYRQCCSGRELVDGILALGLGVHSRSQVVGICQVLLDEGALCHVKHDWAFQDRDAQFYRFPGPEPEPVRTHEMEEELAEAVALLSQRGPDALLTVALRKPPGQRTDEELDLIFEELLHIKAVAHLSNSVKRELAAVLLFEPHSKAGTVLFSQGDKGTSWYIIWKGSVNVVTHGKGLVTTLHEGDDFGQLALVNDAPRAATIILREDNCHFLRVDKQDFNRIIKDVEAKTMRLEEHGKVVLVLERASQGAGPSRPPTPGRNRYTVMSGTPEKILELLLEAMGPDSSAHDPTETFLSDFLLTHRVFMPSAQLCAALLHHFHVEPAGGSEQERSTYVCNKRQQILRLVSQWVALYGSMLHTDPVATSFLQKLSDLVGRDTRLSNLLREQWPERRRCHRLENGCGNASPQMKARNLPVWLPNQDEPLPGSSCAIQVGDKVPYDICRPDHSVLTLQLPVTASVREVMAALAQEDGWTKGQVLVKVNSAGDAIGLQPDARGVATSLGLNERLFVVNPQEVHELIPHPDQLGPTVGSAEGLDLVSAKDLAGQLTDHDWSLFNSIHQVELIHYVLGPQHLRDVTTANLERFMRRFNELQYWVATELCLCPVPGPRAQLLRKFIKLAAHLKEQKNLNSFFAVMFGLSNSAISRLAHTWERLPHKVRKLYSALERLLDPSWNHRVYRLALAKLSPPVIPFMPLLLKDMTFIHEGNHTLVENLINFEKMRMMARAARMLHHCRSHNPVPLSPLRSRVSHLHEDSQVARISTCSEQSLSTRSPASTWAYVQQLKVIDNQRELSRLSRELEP

[15] = target: Rap guanine nucleotide exchange factor 4 (Homo sapiens) (UniProt Q8WZA2); assay: Confirmatory qHTS for agonist of cAMP-regulated guanine nucleotide exchange factor 4 (EPAC2) (AID 1645884);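 note: nucleotide exchange releases bodipy-GDP from Rap1 and this lowers its fluorescence; % is set by controls: 0 for no effect and ±100 for the full control effect; nearly all actives have a fitted effect of over 65% in size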
Chain of Rap guanine nucleotide exchange factor 4 (Homo sapiens) (Q8WZA2 whole entry, looked up): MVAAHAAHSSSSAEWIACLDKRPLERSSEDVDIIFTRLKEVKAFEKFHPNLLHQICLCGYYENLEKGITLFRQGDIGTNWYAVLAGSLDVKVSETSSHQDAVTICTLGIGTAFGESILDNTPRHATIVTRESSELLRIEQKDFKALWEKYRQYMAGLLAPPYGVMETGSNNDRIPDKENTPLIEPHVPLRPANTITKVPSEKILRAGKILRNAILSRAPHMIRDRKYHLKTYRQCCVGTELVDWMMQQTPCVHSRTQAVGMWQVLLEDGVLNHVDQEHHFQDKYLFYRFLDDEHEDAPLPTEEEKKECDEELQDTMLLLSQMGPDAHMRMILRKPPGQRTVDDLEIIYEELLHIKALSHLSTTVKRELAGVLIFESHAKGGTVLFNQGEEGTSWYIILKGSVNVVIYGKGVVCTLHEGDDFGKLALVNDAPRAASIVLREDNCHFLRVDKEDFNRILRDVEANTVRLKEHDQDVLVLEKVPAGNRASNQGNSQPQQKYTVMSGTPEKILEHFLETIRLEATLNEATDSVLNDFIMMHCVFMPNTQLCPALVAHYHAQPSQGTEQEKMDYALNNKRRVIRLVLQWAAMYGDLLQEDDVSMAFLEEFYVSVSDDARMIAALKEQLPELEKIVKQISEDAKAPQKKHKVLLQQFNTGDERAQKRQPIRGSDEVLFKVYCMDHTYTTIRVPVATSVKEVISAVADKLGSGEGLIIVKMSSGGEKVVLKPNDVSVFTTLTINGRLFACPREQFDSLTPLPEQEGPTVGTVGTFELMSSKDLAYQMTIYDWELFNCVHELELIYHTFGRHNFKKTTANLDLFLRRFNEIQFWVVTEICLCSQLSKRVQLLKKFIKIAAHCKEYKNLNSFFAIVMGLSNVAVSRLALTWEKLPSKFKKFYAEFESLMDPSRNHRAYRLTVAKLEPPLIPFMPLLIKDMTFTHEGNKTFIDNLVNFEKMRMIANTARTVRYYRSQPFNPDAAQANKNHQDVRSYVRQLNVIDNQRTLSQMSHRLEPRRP

[16] = target: Rap guanine nucleotide exchange factor 4 (Homo sapiens) (UniProt Q8WZA2); assay: Confirmatory qHTS for antagonist of cAMP-regulated guanine nucleotide exchange factor 4 (EPAC2) (AID 1645885); note: potency is the fitted concentration of half-maximal effect; nearly all actives have a fitted effect of over 25% in size

NCC1(CC(=O)O)CCCCC1
inactive: outcome [1] | Potency [2] | Potency [3] | Potency [4] | Potency [5] | Potency [7] | Potency [8] | Potency [9]
1.13%: activity change, negative = inhibition [6]

CC[C@@H](CO)NC(=O)[C@@H]1C=C2c3cccc4[nH]cc(c34)C[C@H]2N(C)C1
-4.87%: activity change, negative = inhibition [6]
inactive: outcome [1] | Potency [2] | Potency [4] | Potency [5] | Potency [8] | Potency [9]

O=C1NCN(c2ccccc2)C12CCN(CC1COc3ccccc3O1)CC2 (stereo not drawn)
active: Potency [3] 0.0245 µM | Potency [4] 6.17 µM
inactive: outcome [1] | Potency [2] | Potency [7] | Potency [8] | Potency [9]

N[C@@H](Cc1ccc(N(CCCl)CCCl)cc1)C(=O)O
inactive: outcome [1] | Potency [2] | Potency [5]
active: Potency [3] 19.5 µM | Potency [10] 0.152 µM | Potency [8] 2.99 µM and 2.63 µM | Potency [9] 2.66 µM and 2.35 µM

CCN(CC)CCOC(=O)C(O)(c1ccccc1)c1ccccc1
active: Potency [3] 5.49 µM
inactive: Potency [11] | Potency [12] | max response [13] 31.2% | Potency [2] | Potency [4] | Potency [8] | Potency [9]

O=C(NC(O)C(Cl)(Cl)Cl)NC(O)C(Cl)(Cl)Cl (stereo not drawn)
inactive: outcome [1] | Potency [2] | Potency [3] | Potency [4] | Potency [8] | Potency [9]

CC(C)(C)NCC(O)c1cc(Cl)c(N)c(Cl)c1 (stereo not drawn)
0.184%: activity change, negative = inhibition [6]
inactive: outcome [1] | Potency [2] | Potency [4] | Potency [5] | Potency [8] | Potency [9]

COC[C@@H](NC(C)=O)C(=O)NCc1ccccc1
inactive: Potency [12] | outcome [1] | Potency [2] | Potency [3] | Potency [4] | Potency [5] | Potency [6] | Potency [8] | Potency [9]

Cc1ncc(CNC(=O)N(CCCl)N=O)c(N)n1
inactive: outcome [1] | Potency [2] | Potency [5] | Potency [6] | Potency [7] | Potency [8] | Potency [9]

CC(C)(C)CC(C)(C)c1ccc(O)cc1
inactive: outcome [1] | Potency [2] | outcome [14] | outcome [15]
active: Potency [3] 36.6 µM | Potency [4] 11.9 µM and 15.5 µM | Potency [8] 24.3 µM | Potency [16] 49.4 µM and 56.9 µM

O=P1(NCCCl)OCCCN1CCCl (stereo not drawn)
-11%: activity change, negative = inhibition [6]
inactive: outcome [1] | Potency [2] | Potency [5] | Potency [6] | Potency [8] | Potency [9]

CC(C)CC(N(C)C)C1(c2ccc(Cl)cc2)CCC1 (stereo not drawn)
active: Potency [3] 4.36 µM
2.03%: activity change, negative = inhibition [6]
inactive: Potency [11] | Potency [12] | max response [13] 6.57% | outcome [1] | Potency [2] | Potency [4] | Potency [5] | Potency [8]

OCCOc1ccccc1
inactive: Potency [2] | Potency [3] | Potency [4] | Potency [5] | Potency [8] | Potency [9]

c1ccc(C2CC2)c(OCC2=NCCN2)c1
active: Potency [3] 4.36 µM
inactive: Potency [2] | Potency [4] | Potency [7] | Potency [9]

CNC(=O)N1N=C(c2ccc(N)cc2)c2cc3c(cc2CC1C)OCO3 (stereo not drawn)
active: Potency [4] 1.51 µM | Potency [8] 3.65 µM | Potency [9] 2.05 µM
inactive: outcome [1] | Potency [3]

C[C@]12CCC(=O)C(O)=C1CC[C@@H]1[C@@H]2CC[C@]2(C)C(=O)CC[C@@H]12
inactive: Potency [2] | Potency [3] | Potency [4] | Potency [5] | Potency [6] | Potency [8] | Potency [9]

CCN(CC)CCN1C(=O)CN=C(c2ccccc2F)c2cc(Cl)ccc21
inactive: Potency [2] | Potency [4] | Potency [8]
active: Potency [3] 13.8 µM

Cc1cccc(C)c1NC(=O)CN1CCCC1=O
inactive: Potency [2] | Potency [3] | Potency [4] | Potency [5] | Potency [7] | Potency [8] | Potency [9]
-12.8%: activity change, negative = inhibition [6]

CC(=O)Nc1cc([As](=O)(O)O)ccc1O
inactive: Potency [2] | Potency [3] | Potency [4] | Potency [5] | Potency [8] | Potency [9]

FC(F)(F)c1cccc(C2=CCN(CCc3ccc4ccccc4c3)CC2)c1
inactive: Potency [2] | Potency [4] | Potency [5] | Potency [8] | Potency [9]
active: Potency [3] 0.0098 µM

CC(=O)[C@H]1CC[C@H]2[C@@H]3CC[C@H]4C[C@](C)(O)CC[C@]4(C)[C@H]3CC[C@]12C
inactive: Potency [2] | Potency [4] | Potency [7] | Potency [8] | Potency [9]
active: Potency [3] 1.23 µM

C=C1CC[C@@]2(O)[C@H]3Cc4ccc(O)c5c4[C@@]2(CCN3CC2CC2)[C@H]1O5
active: Potency [3] 2.75 µM
inactive: Potency [2] | Potency [4] | Potency [5] | Potency [6] | Potency [8] | Potency [9]

NCC(CC(=O)O)c1ccc(Cl)cc1 (stereo not drawn)
inactive: % pathology change, negative = correction [2] 14.6% [at 0.369 µM] | activity change, negative = inhibition [3] 14.3% [at 0.91 µM] | activity change, negative = inhibition [4] 15.7% [at 0.91 µM] | activity change, negative = cytotoxicity [5] 1.92% [at 0.702 µM] | Potency [7] | activity change, negative = viability loss [8] 3.1% [at 0.588 µM] | activity change, negative = cell killing [9] -19.2% [at 0.588 µM]
0.754% [at 0.702 µM]: activity change, negative = inhibition [6]

CC(=O)[C@H]1CC[C@H]2[C@@H]3CC[C@H]4C[C@H](O)CC[C@]4(C)[C@H]3C(=O)C[C@]12C
inactive: outcome [1] | Potency [2] | Potency [9]

CC1OC(C)OC(C)O1 (stereo not drawn)
inactive: Potency [2] | Potency [3] | Potency [4] | Potency [8] | Potency [9]

CCCC(C)(COC(N)=O)COC(=O)NC(C)C (stereo not drawn)
inactive: Potency [2] | Potency [3] | Potency [4] | Potency [8] | Potency [9]
